Assay outcomes (PubChem BioAssay)
CYP2C19 inh = blockers of cytochrome P450 2C19 activity – biochemical, luminescence, ADME assay, primary screen | inhibition, % at 5 µM | AID 778, 2007 | 96,000 tested, 21% active | CYP2C19 Supersomes, luciferin-H EGE luminescence, 30 min;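 active = CYP2C19 inhibition above a set limit at 5 µM in the primary screen, cut at about 50% in these data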;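 note: plate controls were negative control wells for no effect and 2.5 mM tranylcypromine positive control for full effect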
CYP2C19 activ = human CYP2C19 activators, primary screen, biochemical, luminescence | Cytochrome P450 2C19 (Homo sapiens), P33261 | recombinant CYP2C19, luciferin-H EGE luminescence; active compounds read high; 0 = fully inhibited enzyme, 1 = untreated enzyme | activation factor at 5 µM | 96,000 tested, under 10 active | AID 1025, 2008;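 active = activation factor of at least 2 at 5 µM in the primary screen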;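 note: 0 = wells with 2.5 mM tranylcypromine and 1 = vehicle-only wells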
CYP2C9 inh = blockers of cytochrome P450 2C9 activity – biochemical, luminescence, ADME assay, primary screen; inhibition, % at 5 µM; P11712; CYP2C9 Supersomes, luciferin-H conversion; 96,000 tested, 20% active;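 active = blocking of liver enzyme CYP2C9 beyond about 50% at 5 µM, limit read from the data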
Target sequence (P11712 whole entry, looked up): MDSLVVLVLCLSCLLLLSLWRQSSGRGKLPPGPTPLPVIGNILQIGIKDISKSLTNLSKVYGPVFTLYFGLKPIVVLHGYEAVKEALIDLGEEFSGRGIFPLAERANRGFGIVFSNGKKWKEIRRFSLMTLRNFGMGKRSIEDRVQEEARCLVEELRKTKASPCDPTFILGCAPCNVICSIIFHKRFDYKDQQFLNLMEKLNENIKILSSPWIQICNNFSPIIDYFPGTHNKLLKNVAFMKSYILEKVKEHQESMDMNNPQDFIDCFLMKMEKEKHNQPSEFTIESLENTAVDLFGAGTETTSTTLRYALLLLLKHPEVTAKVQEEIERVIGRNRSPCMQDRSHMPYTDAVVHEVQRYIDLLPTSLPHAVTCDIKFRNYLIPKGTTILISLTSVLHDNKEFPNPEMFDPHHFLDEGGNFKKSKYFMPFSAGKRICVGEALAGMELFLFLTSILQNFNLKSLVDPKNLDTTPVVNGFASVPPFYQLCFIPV
E-sel TNF inh = E-selectin induction blockers in HUVEC – imaging, immunofluorescence, high content, primary screen; HUVEC TNFa-induced E-selectin immunofluorescence; inhibition, % at 2 µM; 120,000 tested, 0.71% active;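 active = inhibition above the batch mean plus 3 SD, and confirmed as a hit on visual image review, cut at about 43% in these data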;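 note: 0% = TNF-stimulated DMSO wells and 100% = unstimulated control wells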
F-actin modifier = modifiers of F-actin cytoskeleton organization, primary screen, imaging, HUVEC, phalloidin staining, high-content imaging; HUVEC TNFa F-actin phalloidin imaging; inhibition, % at 2 µM; 91,000 tested, 0.18% active; AID 836, 2007;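 active = inhibition above the batch mean plus 3 SD and confirmed as a hit by visual image inspection, cut at about 30% in these data, passing the limit was not always enough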
CYP2C9 activ = human CYP2C9 activators, primary screen, biochemical, luminescence | 96,000 tested, 1.4% active | Cytochrome P450 2C9 (Homo sapiens), P11712 | recombinant CYP2C9, luciferin-H conversion; active compounds read high; factor 1 = untreated enzyme, 0 = blocked | activation factor at 5 µM;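 active = activation factor of 2 or more for CYP2C9 at a 5 µM dose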;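 note: 0 = sulfaphenazole-blocked wells and 1 = vehicle-only wells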
An asterisk follows results filed as active; . = not tested or not shown. The list is not random: actives were taken first. Their share in the collection is about 22%.

SMILES	CYP2C19 inh	CYP2C19 activ	CYP2C9 inh	E-sel TNF inh	F-actin modifier	CYP2C9 activ
O=C1CC(c2ccc(S(=O)(=O)NCc3ccccc3)cc2)CN1 (stereo not given)	-11.7	1.1	1.3	.	-10.5	1
COc1cc(NS(=O)(=O)c2ccc(NC(=O)CN3C(=O)c4ccccc4C3=O)cc2)nc(OC)n1	.	.	.	-5.1	.	.
Cn1c(=O)[nH]c(=O)c2c1nc(N1CCOCC1)n2CC(O)COc1ccc2ccccc2c1 (stereo not given)	29.9	0.7	23.8	-11.3	34.5	0.8
Cc1cc(C(=O)Cn2nnc3ccccc3c2=O)c(C)n1-c1ccccc1F	52.4*	0.5	4.4	-5.1	8.4	1
Cc1cccc(C(=O)NCCNc2nc3cc(C)c(C)cc3cc2C)c1	.	.	.	-4.3	.	.
O=C(CSc1nnc(-c2ccccn2)n1-c1ccc(Cl)cc1)Nc1ccc2c(c1)OCO2	-7.9	1.1	1.0	-1.2	13.6	1
O=C1NCCN1CCNS(=O)(=O)c1ccc2ccccc2c1	15.8	0.8	22.6	0.4	27.2	0.8
COc1ccc(C(CNC(=O)c2ccc(S(=O)(=O)N(C)C)cc2)N2CCCCC2)cc1 (stereo not given)	.	.	.	-14.3	.	.
COc1ccc(CCNC(=O)C2CCCN(S(=O)(=O)c3cnc[nH]3)C2)cc1OC (stereo not given)	73.3*	0.3	71.0*	.	9.7	0.3
O=C(c1ccccc1)N(Cc1cccnc1)C1(C(=O)Nc2ccccc2)CCCCC1	.	.	.	-26.1	.	.
CCOC(=O)c1cc(C(=O)Nc2cccc(C)c2)nn1C	35.5	0.6	-22.7	14.8	-26.6	1.2
Cc1ccc(C(=O)NCc2ccc3c(c2)OCO3)cc1S(=O)(=O)N1CCOCC1	66.0*	0.3	76.0*	-5.5	3.5	0.2
COc1ccc(NS(=O)(=O)c2cccc3nsnc23)cc1OC	82.2*	0.2	16.9	9.9	.	0.8
CCOC(=O)CCCn1ncn2c(cc3occc32)c1=O	13.2	0.9	5.3	23.8	14.9	0.9
O=c1c(CN2CCN(Cc3ccccc3)CC2)coc2ccc(Cl)cc12	44.3	0.6	-182.1	-9.3	21.8	2.8*
Cn1c(CO)cnc1SCc1ccc([N+](=O)[O-])cc1	65.3*	0.3	31.4	.	.	0.7
COc1ccccc1-c1nn2c(-c3ccccc3Cl)nnc2s1	3.2	1	-2.4	.	.	1
CC(SCc1ccccc1)C(=O)Nc1ccccc1-c1ccccc1 (stereo not given)	.	.	.	7.2	.	.
OCCNCC1(O)C2CC3CC(C2)CC1C3 (stereo not given)	19.6	0.8	2.7	.	4.6	1
O=C(O)CC/C(=N\Nc1ccc(S(=O)(=O)N2CCCC2)cc1[N+](=O)[O-])c1cccs1	5.2	0.9	98.7*	.	-9.8	0
Cc1ccc2c(Cl)cc(Cl)c(OCC(=O)Nc3cc(S(=O)(=O)N(C)C)ccc3C)c2n1	.	.	.	-6.6	.	.
CCOC(=O)COc1c(OC)cc(Cl)cc1C1NC(=O)NC(C)=C1C(C)=O (stereo not given)	64.9*	0.4	70.0*	-20.0	2.3	0.3
C=CCn1c2ccccc2c2nnc(SCc3ccc4nonc4c3)nc21	83.8*	0.2	83.9*	1.8	2.6	0.2
CC(C)C(=O)c1cn(CC(=O)NCc2ccc3c(c2)OCO3)c2ccccc12	.	.	.	-19.2	10.4	.
O=C(O)COc1ccc2c3c(c(=O)oc2c1)CCC3	-2.5	1	3.6	-26.8	.	1
SMILES	CYP2C19 inh	CYP2C19 activ	CYP2C9 inh	E-sel TNF inh	F-actin modifier	CYP2C9 activ
COC(=O)c1ccc(OCCOc2ccc(C(=O)OC)cc2)cc1	13.9	0.9	27.8	0.6	0.1	0.7
Cc1ccc(NC(=S)NC(=O)c2c(-c3ccccc3Cl)noc2C)cc1	34.9	0.7	28.9	-39.9	11.2	0.7
O=c1c2ccsc2ncn1Cc1ccc(Cl)cc1	61.2*	0.4	54.0*	.	-3.8	0.5
COC(=O)Nc1ccc(S(=O)(=O)Nc2ncccn2)cc1	.	.	.	-18.6	.	.
CCn1c(=S)[nH]c2ccccc21	15.5	0.8	-54.8	13.9	-6.2	1.5
CCN(CC)C(=O)CN1CCN(c2ccccc2F)CC1	38.2	0.6	3.3	.	-8.9	1
CCC(CC)C(=O)NCc1ccccc1Cl	45.3	0.5	67.0*	26.2	.	0.3
O=C(CCc1nc(-c2ccccc2F)no1)NCCN1CCOCC1	17.4	0.8	10.7	.	-9.4	0.9
Cc1cccc(N2CCN(C(=O)Cn3cccc3)CC2)c1C	79.2*	0.2	6.2	-2.7	-6.8	0.9
COc1cccc(CNC(=O)CCn2c(=O)oc3ccccc32)c1	57.7*	0.4	-21.3	-7.2	13.0	1.2
Cc1noc(/C=C/c2ccco2)c1S(=O)(=O)N1CCC(C(=O)N2c3ccccc3CC2C)CC1 (stereo not given)	33.9	0.7	69.9*	-58.7	21.1	0.3
Nn1c(Cc2ccccc2F)nnc1SCn1nnc2ccccc2c1=O	64.0*	0.4	26.0	.	5.2	0.7
CC(OC(=O)c1nsc(Cl)c1Cl)C(=O)NCc1cccs1 (stereo not given)	20.4	0.8	33.7	6.9	11.4	0.7
O=C(OCn1nnc2ccccc2c1=O)C1CCCCC1	72.1*	0.3	53.2*	-0.5	-2.3	0.5
COc1ccc(CN(C(=O)CNC(=O)c2ccco2)C(C(=O)NC2CCCC2)c2ccco2)cc1 (stereo not given)	61.8*	0.4	62.3*	9.8	-6.4	0.4
CC(=O)C1=C(C)Nc2ncnn2C1c1cccc(OCc2ccccc2)c1 (stereo not given)	11.3	0.9	-13.2	.	-9.8	1.1
CCc1cccc(NC(=O)CSCc2cc(=O)[nH][nH]2)c1	74.9*	0.3	5.1	13.8	.	0.9
COCCOC(=O)C1=C(N)OC2=C(C(=O)CCC2)C1c1cccnc1 (stereo not given)	60.9*	0.4	-2.1	5.6	.	1
CCOc1ccc(S(=O)(=O)N(C)CCO)cc1-c1nc2c(C(C)(C)C)nn(C)c2c(=O)[nH]1	63.6*	0.4	67.4*	.	13.4	0.3
Clc1ccccc1-c1nc(N/N=C/c2cccnc2)c2ccccc2n1	41.2	0.6	69.1*	0.9	-12.4	0.3
CCN(CC)CCNC(=O)c1ccc(NC(=O)/C=C/c2cc(OC)c(OC)c(OC)c2)cc1	.	.	.	-22.2	.	.
Cc1cc(Cl)ccc1OCC(=O)N1CCCCC1	87.5*	0.1	1.2	22.5	6.7	1
